Values joined by “and” are separate entries in the source; they are usually repeats but may differ in a detail not shown here. Identical values can stand only once. A number with no mark means an inactive call. Results filed as inconclusive are left out. Active and inactive are the calls of the source. Calls come from the whole dose curve; as a rule, active = well fitted curve in the direction sought with a large enough effect; inconclusive = small, poorly fitted or top-dose-only effect, or another doubt; inactive = no such curve, though single readings can be large; an effect the other way counts as inactive or inconclusive.

A short description of assay [1]: Cellular Toxicity (caspase-3) HepG2 (AID 654).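 Note: cells exposed to compound for 16 hours before reading; 0% = DMSO alone and 100% = caspase signal from 100 µM tamoxifen.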 The essentials:
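Caspase 3/7 activation is measured as a luminescence increase (aminoluciferin substrate) after 16 h compound exposure of human hepatocarcinoma HepG2 cells. AC50 values are Hill fits, scaled between DMSO baseline and 100 uM tamoxifen stimulation.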

A short description of assay [2]: Cellular Toxicity (caspase-3) Jurkat (AID 655).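 Note: cells exposed to compound for 16 h at 37 °C before reading.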 In short, it runs like this: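 Luminescent Caspase-Glo 3/7 read-out (20 min, room temperature) after 16 h compound treatment at 37 C of 5000 Jurkat cells per well. AC50 derived by Hill-equation fitting, scaled between DMSO basal and 100 uM tamoxifen stimulation.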
A short description of assay [3]: Cellular Toxicity (caspase-3) SHSY5Y (AID 657). Note: potency is the fitted concentration of half-maximal effect. In short, it runs like this:
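Luminescent Caspase-Glo 3/7 read-out, 1 hr room temperature, follows 16 hours of compound treatment of SH-SY5Y cells at 37 °C. Normalization: DMSO basal, 10 uM staurosporine as 100%; AC50 values from Hill-equation concentration-response fits.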

Assay [4] in a line: Cellular Toxicity (caspase-3) BJ (AID 658).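 Note: 0% = DMSO basal and 100% = 10 µM staurosporine.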 To be noted: Potency: caspase-3 activation. The essentials:
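Caspase-Glo 3/7 luminescence, read 1 hr after reagent at room temperature, in normal BJ fibroblasts exposed 16 hours at 37 °C. AC50 values from Hill-equation concentration-response, scaled between DMSO basal and 10 uM staurosporine as 100%.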

Assay [5] in a line: Cellular Toxicity (caspase-3) MRC-5 (AID 659).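 Note: 0% = DMSO basal and 100% = 10 µM staurosporine.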 In short, it runs like this: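 Luminescent Caspase-Glo 3/7 read-out (1 h, room temperature) after a 16 h, 37 °C compound exposure of MRC-5 lung fibroblasts at 1500 cells/well. Concentration-response AC50 from Hill equation; 0% DMSO, 100% 10 uM staurosporine.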
The nature of assay [6]: Cellular Toxicity (caspase-3) Mesangial (AID 660).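 Note: combined caspase 3 and 7 activity read by Caspase-Glo luminescence; cells exposed to compound for 16 h before the caspase read.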 The essentials: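 Caspase 3/7 activation measured by Caspase-Glo 3/7 luminescence (20 min, room temperature) following 16 h exposure of mesangial cells (1000/well); AC50 from Hill-equation fit, normalized to DMSO and 100 uM tamoxifen.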
Assay [7] in a line: Cellular Toxicity (caspase-3) SK-N-SH (AID 661).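 For caspase-3 activation: 0% = DMSO basal and 100% = 10 µM staurosporine.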 Note: potency is the fitted concentration of half-maximal effect. The settings on record: SK-N-SH caspase-3 activation, qHTS; caspase-3 activation: at 91.7 µM (top of the series), DMSO as zero, staurosporine as full. In short, it runs like this:
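Caspase 3/7 activation was read by luminogenic substrate cleavage after 16 hour treatment of SK-N-SH cells. Signal was scaled between DMSO and 10 uM staurosporine, and concentration-response data were fitted with the Hill equation for AC50.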
A general note: In qHTS, concentration-response curves come from the screen itself.

A short description of assay [8]: Cellular Toxicity (caspase-3) H-4-II-E (AID 663).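 Note: cells exposed to compound for 16 hr before readout.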 In short, it runs like this: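 Caspase 3/7 activation measured by luminescent aminoluciferin substrate cleavage after 16 hr compound treatment of H-4-II-E cells in complete medium. Increase normalized between DMSO (basal) and 100 uM tamoxifen (100%); Hill-equation AC50 from concentration-response.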
The nature of assay [9]: Cellular Toxicity (caspase-3) Hek293 (AID 664).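 Note: cells exposed to compound for 16 h at 37 °C before readout.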 The settings on record: HEK293 caspase-3 activation, DMSO = 0%, 100 µM tamoxifen = 100%; at 92.2 µM (top of the series). In short, it runs like this:
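Concentration-response qHTS: caspase 3/7 activation measured by luminescent aminoluciferin substrate cleavage after 16 h compound exposure of Hek 293 cells. AC50 from Hill equation, with DMSO as basal and 100 uM tamoxifen as 100%.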

Take `OCc1ccccc1`: the outcome in assay [1], in [5], in assay [6] and in [8] was inactive. Also, the Potency result in assay [2], in assay [3], in [4] and in assay [7] was “inactive” each time. Also, the caspase-3 activation in assay [9] is -0.432%.

Consider `CCCCO`, for which the compound was classed as inactive in assay [1], in assay [5], in assay [6] and in assay [8]. The Potency result in [2], in assay [3], in assay [4] and in assay [7] was “inactive” throughout. Besides, the caspase-3 activation in assay [9] is 0.832% and 0.952%.

`O.O.O.O.O.O.O.O=S(=O)([O-])[O-].[Co+2]`: the call in assay [1], in [5], in [6] and in [8] was inactive. Moreover, the Potency entry in assay [2], in assay [3], in assay [4] and in assay [7] was “inactive” each time. Further, the caspase-3 activation in [9] was -1.13%.

Turning to `[O-][N+](=Nc1ccccc1)c1ccccc1`, the outcome in assay [1], in assay [5], in [6] and in [8] was inactive. Also, the Potency entry in assay [2], in assay [3], in assay [4] and in assay [7] was “inactive” in each case. Moreover, the caspase-3 activation in assay [9] is 0.871%.

Regarding `CC/C=C\C/C=C\C/C=C\CCCCCCCC(=O)O`, the compound was classed as inactive in assay [1], in assay [5], in assay [6] and in assay [8]. The Potency result in [2], in assay [3], in assay [4] and in assay [7] was “inactive” throughout. In assay [9], the caspase-3 activation was 0.606%.

Take `Oc1ccc(/C=C/c2cc(O)cc(O)c2)cc1`: the outcome in assay [1], in [5] and in assay [6] was inactive. For the same compound, the Potency result in [2], in assay [3], in assay [4] and in assay [7] was “inactive” in each case. In addition, in assay [9], the caspase-3 activation was -7.92%.

For the compound `CCOC(C)OCC`, the result in assay [1], in assay [5], in assay [6] and in assay [8] was inactive. The Potency entry in assay [2], in assay [3], in [4] and in assay [7] was “inactive” each time. In addition, the caspase-3 activation in assay [9] was 0.677%.

On to `OB(O)O`, for which the result in assay [1], in assay [5], in [6] and in assay [8] was inactive. Also, the Potency entry in assay [2], in assay [3], in assay [4] and in assay [7] was “inactive” throughout. Further, the caspase-3 activation in [9] is -1.81%.

In the case of `C[C@H](CCC(=O)O)[C@H]1CC[C@H]2[C@@H]3[C@H](O)C[C@@H]4C[C@H](O)CC[C@]4(C)[C@H]3C[C@H](O)[C@]12C`, the compound was classed as inactive in [1], in [5], in [6] and in assay [8]. The Potency result in assay [2], in assay [3], in assay [4] and in assay [7] was “inactive” each time. For the same compound, in assay [9], the caspase-3 activation is -0.41%.

On to `ClC(Cl)Cl`, for which the call in assay [1], in assay [5], in assay [6] and in [8] was inactive. For the same compound, the Potency entry in assay [2], in assay [3], in assay [4] and in [7] was “inactive” each time. Further, the caspase-3 activation in assay [9] is 0.0594%.

`COC(=O)c1ccccc1O`: the result in [1], in assay [5], in assay [6] and in [8] was inactive. The Potency entry in assay [2], in assay [3], in [4] and in assay [7] was “inactive” in each case. Also, in assay [9], the caspase-3 activation was 0.0886%.

With `Nc1ncnc2c1ncn2[C@H]1CC[C@@H](CO)O1`, the compound was called inactive in assay [1], in assay [5], in assay [6] and in [8]. In addition, the Potency result in assay [3], in assay [4] and in [7] was “inactive” each time. For the same compound, the caspase-3 activation in [9] is 2.37%.

With `Nc1nccs1`, the outcome in assay [1], in assay [5], in assay [6] and in assay [8] was inactive. In addition, the Potency result in assay [2], in assay [3], in [4] and in assay [7] was “inactive” in each case. Besides, the caspase-3 activation in [9] is 0.166%.

Consider `OC[C@H]1O[C@@H]2O[C@H]3[C@H](O)[C@@H](O)[C@@H](O[C@H]4[C@H](O)[C@@H](O)[C@@H](O[C@H]5[C@H](O)[C@@H](O)[C@@H](O[C@H]6[C@H](O)[C@@H](O)[C@@H](O[C@H]7[C@H](O)[C@@H](O)[C@@H](O[C@H]1[C@H](O)[C@H]2O)O[C@@H]7CO)O[C@@H]6CO)O[C@@H]5CO)O[C@@H]4CO)O[C@@H]3CO`, for which the call in assay [1], in assay [5], in assay [6] and in [8] was inactive. In addition, the Potency result in [2], in assay [3], in assay [4] and in [7] was “inactive” each time. In addition, the caspase-3 activation in assay [9] was 0.542%.

Take `C/C=C/C=C/C(=O)O`: the call in assay [1], in [5], in [6] and in assay [8] was inactive. Moreover, the Potency result in assay [2], in assay [3], in assay [4] and in assay [7] was “inactive” throughout. In addition, the caspase-3 activation in assay [9] was -0.294%.

Turning to `O=c1n(CC2CO2)c(=O)n(CC2CO2)c(=O)n1CC1CO1` (stereo not drawn), the compound was called inactive in assay [1], in assay [5], in assay [6] and in assay [8]. The Potency in assay [3] was 12.6 µM (active); in assay [7], 15.8 µM (active). Moreover, in assay [4], the Potency entry was “inactive”. Further, the caspase-3 activation in assay [9] was 3.19%.

Take `CCCCC`: the result in [1], in assay [5], in [6] and in assay [8] was inactive. For the same compound, the Potency entry in [2], in [3], in [4] and in [7] was “inactive” each time. The caspase-3 activation in assay [9] was 2.68%.

In the case of `C[C@H](CCC(=O)O)[C@H]1CC[C@H]2[C@@H]3CC[C@@H]4C[C@H](O)CC[C@]4(C)[C@H]3C[C@H](O)[C@]12C`, the call in [1], in [5], in assay [6] and in assay [8] was inactive. The Potency result in assay [2], in assay [3], in assay [4] and in [7] was “inactive” each time. Besides, the caspase-3 activation in assay [9] was -1.48%.

As to `CO`, the call in assay [1], in assay [5], in assay [6] and in assay [8] was inactive. Further, the Potency entry in [2], in [3], in [4] and in assay [7] was “inactive” throughout. Also, in [9], the caspase-3 activation was -0.124%.

The record behind these values is PubChem BioAssay (NCATS).
